# According to PubChem BioAssay (Tox21):
# Records with an inconclusive call do not appear. Where a call stands in place of a potency, no number is given. More than one record can exist for a structure, and the calls need not agree. Activity calls are given as the source filed them. The call rests on the fitted dose curve; in most records, active means well fitted cell-killing curve with a large enough effect in the repeat runs; inconclusive means weak or mixed curves, or effect the other way; inactive means flat fitted curve, though single readings scatter.
# Assay: qHTS RealTime-Glo MT Cell Viability Assay in HEK293 cells - 16 hour (AID 1224872); further: nearly all actives have a fitted effect of over 50% in size
# Settings: RealTime-Glo luminescence; series mostly up to 76.8 µM
# Text: National Center for Advancing Translational Sciences [NCATS]
# NIH Chemical Genomics Center [NCGC]
# U.S. Environmental Protection Agency [EPA]
# National Institutes of Environmental Health Sciences [NIEHS]
# National Toxicology Program [NTP]
# U.S. Food and Drug Administration [FDA]
# Measure of cell viability is critical in the cell-base assay. Analysis of cell viability is necessary for the characterization of cell responses to cytotoxic drugs and environmental stress. A RealTime-Glo MT Cell Viability Assay to monitor cell viability in real time of continues cell culture during 40 hours of compound treatment was used to screen Tox21 10K library compounds in Hek293 cells. The RealTime-Glo MT Cell Viability Assay is a nonlytic, homogeneous, bioluminescent method to measure cell viability in real time using a simple, plate-based method. The assay involves adding NanoLuc luciferase and a cell-permeant prosubstrate to cells in culture. Viable cells reduce the proprietary prosubstrate to generate a substrate for NanoLuc luciferase. This substrate diffuses from cells into the surrounding culture medium, where it is rapidly used by the NanoLuc Enzyme to produce a luminescent signal. The signal correlates with the number of viable cells, making the assay well suited for cytotoxicity studies.
# Tox21 Assay Protocol Summary:
# The mixture of Hek293 cell suspension and reagents were dispensed at 600cells/6 ul/well in 1536-well tissue culture treated black solid bottom plates using a Multidrop dispenser. After the assay plates were incubated at a 37 C/5% CO2 incubator for 5 hours, 23 nL of compounds dissolved in DMSO, positive and negative controls was transferred to the assay plate by a pintool work station. The plates were incubated at 37 C for 40 hours. The luminescence intensity were measured at 0h, 8h, 16h, 24h, 32h and 40h time points using ViewLux plate reader during compound treatment.
# Potency means the concentration at half of the fitted maximal effect.
row,SMILES,Potency
1,Cc1ccc(N(CCO)CCO)cc1,inactive
2,O=S(=O)(O)CO,inactive
3,Cc1cn([C@H]2C[C@H](F)[C@@H](CO)O2)c(=O)[nH]c1=O,inactive
4,COc1ccc(C2C(=O)c3ccccc3C2=O)cc1,inactive
5,Oc1ccc2c(c1)Cc1ccccc1-2,21.9 µM (active)
6,BrC(Br)C(Br)Br,inactive
7,CC(C)(C)CCCCCCOC(=O)c1ccccc1C(=O)OCCCCCCC(C)(C)C,inactive
8,CC(CCc1ccc(O)cc1)NCCc1ccc(O)c(O)c1 (stereo not given),inactive
9,Nc1ccc(F)cc1,inactive
10,CC(C)(O)CCc1ccccc1,inactive
11,CCCCC(CC)COS(=O)(=O)O (stereo not given),inactive
12,CCN(CC)CCNC(=O)c1cc(Cl)c(N)cc1OC,inactive
13,Cc1ccc(Nc2c(F)cccc2Cl)c(CC(=O)O)c1,inactive
14,CC(C)N(C)C,inactive
15,CCN(CC)c1cccc(O)c1,inactive
16,Cc1cccc(C)c1NC(=O)c1cc(S(N)(=O)=O)c(Cl)cc1O,inactive
17,CC(=O)OC(C)C[N+](C)(C)C (stereo not given),inactive
18,CC(C)(C)NCC(O)COc1cccc2c1C[C@H](O)[C@H](O)C2 (stereo not given in full),inactive
19,COC1CCC=CO1 (stereo not given),inactive
20,CCCCCc1ccco1,inactive

row,SMILES,Potency
1,COc1ccc2nc(S(=O)Cc3ncc(C)c(OC)c3C)[nH]c2c1 (stereo not given),21.6 µM (active) and inactive
2,CCCCCCCC(=O)Oc1c(Br)cc(C#N)cc1Br,38.8 µM (active)
3,CCN(CC)C(=O)N1CCN(C)CC1,inactive
4,COC(=O)C1=C(C)NC(C)=C(C(=O)OC(C)(C)CN(C)CCC(c2ccccc2)c2ccccc2)C1c1cccc([N+](=O)[O-])c1 (stereo not given),inactive
5,CC(C)Cc1ccc(CC(=O)O)cc1,inactive
6,O=C(O)c1cccc(C[C@@H]2COc3ccc(OCc4nc5cc(F)ccc5s4)cc3[C@@H]2O)c1,inactive
7,CC(C)(C)C1(CCc2ccc(Cl)cc2)CO1 (stereo not given),inactive
8,CCCCCCCCCCCC(=O)OCC(O)CO (stereo not given),inactive
9,O=C(O)CO,inactive
10,CCOCCC(=O)OCC,inactive
11,O=NN(CCCl)C(=O)NCCCl,inactive
12,Cc1ccc(S(=O)(=O)NC(=O)NC2CCCCC2)cc1,inactive
13,O=C(O)CNC(=O)c1ccccc1I,inactive
14,Nc1nc2ccc(OC(F)(F)F)cc2s1,inactive
15,Cc1c(C2(c3cc(Br)c(O)c(Br)c3C)OS(=O)(=O)c3ccccc32)cc(Br)c(O)c1Br,inactive
16,CCSC(=O)N(CC)CC,inactive
17,CC(C)C(=O)OCCOc1ccccc1,inactive
18,CCN(Cc1cccc(S(=O)(=O)O)c1)c1ccc(C(=C2C=CC(=[N+](CC)Cc3cccc(S(=O)(=O)O)c3)C=C2)c2ccccc2S(=O)(=O)[O-])cc1,inactive
19,O=C1OC[C@H](Cc2cccc(O)c2)[C@H]1Cc1cccc(O)c1,inactive
20,Cc1cc([N+](=O)[O-])ccc1N,inactive
